# Measured values: PubChem BioAssay
# Activity calls are given as the source filed them. Unless noted, no rule for the calls is given here.
# How the values were obtained:
# [1] = anti-His antibody binders, primary screen, artefact control for SMM control protein annotation, biochemical, small-molecule microarray, 635 nm fluorescence (AID 1128); details: anti-His Alexa647 antibody binding, higher = more signal;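 also: score merges feature fluorescence with signal-to-noise for each printed compound spot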
# [2] = system: Human papillomavirus type 1a E7 protein (residues 1-88); assay: HPV1a E7 small-molecule binders, primary screen, biochemical, small-molecule microarray, residues 1-88, 635 nm (AID 1129); details: small-molecule microarray binding, fluorescence 635 nm; higher = more signal
# [3] = biological target: Focal adhesion kinase 1 (Homo sapiens) (UniProt Q05397); assay: small-molecule microarray binders of FAK, primary screen, biochemical, 635/667 nm fluorescence, BSA, DTT (AID 1130); details: PTK2 binding, 635 nm fluorescence, higher = more signal;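 also: composite of spot emission at 667 nm and signal to noise over triplicate slides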
# Chain of Focal adhesion kinase 1 (Homo sapiens) (Q05397 whole entry, looked up): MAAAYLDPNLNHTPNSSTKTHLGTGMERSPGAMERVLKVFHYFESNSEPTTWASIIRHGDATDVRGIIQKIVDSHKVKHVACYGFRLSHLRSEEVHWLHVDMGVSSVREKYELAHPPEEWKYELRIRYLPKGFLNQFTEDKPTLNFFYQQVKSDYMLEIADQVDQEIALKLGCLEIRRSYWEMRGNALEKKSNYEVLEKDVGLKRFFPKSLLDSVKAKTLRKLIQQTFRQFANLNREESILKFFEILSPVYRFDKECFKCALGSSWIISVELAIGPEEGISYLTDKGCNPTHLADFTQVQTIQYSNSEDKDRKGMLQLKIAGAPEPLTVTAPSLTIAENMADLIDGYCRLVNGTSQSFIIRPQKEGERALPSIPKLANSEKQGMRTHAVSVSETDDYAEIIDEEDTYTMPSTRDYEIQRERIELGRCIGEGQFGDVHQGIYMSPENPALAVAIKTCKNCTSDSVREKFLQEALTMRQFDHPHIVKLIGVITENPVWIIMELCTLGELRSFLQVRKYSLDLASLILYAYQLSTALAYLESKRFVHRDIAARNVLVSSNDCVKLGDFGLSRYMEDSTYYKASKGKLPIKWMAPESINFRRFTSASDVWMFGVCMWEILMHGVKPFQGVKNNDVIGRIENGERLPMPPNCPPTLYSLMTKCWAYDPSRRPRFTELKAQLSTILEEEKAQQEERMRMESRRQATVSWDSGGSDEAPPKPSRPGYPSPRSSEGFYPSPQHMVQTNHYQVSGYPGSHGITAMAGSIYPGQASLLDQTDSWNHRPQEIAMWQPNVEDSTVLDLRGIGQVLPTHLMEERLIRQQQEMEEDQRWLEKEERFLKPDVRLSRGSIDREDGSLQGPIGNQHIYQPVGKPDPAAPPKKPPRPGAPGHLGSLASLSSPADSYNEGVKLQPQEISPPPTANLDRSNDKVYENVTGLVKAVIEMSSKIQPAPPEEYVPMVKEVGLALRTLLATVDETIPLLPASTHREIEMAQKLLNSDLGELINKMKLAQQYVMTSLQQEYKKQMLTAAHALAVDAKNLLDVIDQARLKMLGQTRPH
# [4] = system: Fibrinogen (Alexa647-labelled); assay: fibrinogen binders on compound microarrays, profiling panel, artefact control for SMM control-protein annotation, biochemical, small-molecule microarray, 635/667 nm fluorescence (AID 1131); details: fibrinogen-A647 binding fluorescence, higher = more signal;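 also: z-score merges 667 nm fluorescence with per-spot signal-to-noise over triplicate slides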
# [5] = biological target: Follistatin (Homo sapiens) (UniProt P19883); assay: follistatin binders on small-molecule microarrays, primary screen, biochemical, small-molecule microarray, 635/667 nm fluorescence (AID 1132); details: FST binding, 635 nm fluorescence, higher = more signal
# Chain of Follistatin (Homo sapiens) (P19883 whole entry, looked up): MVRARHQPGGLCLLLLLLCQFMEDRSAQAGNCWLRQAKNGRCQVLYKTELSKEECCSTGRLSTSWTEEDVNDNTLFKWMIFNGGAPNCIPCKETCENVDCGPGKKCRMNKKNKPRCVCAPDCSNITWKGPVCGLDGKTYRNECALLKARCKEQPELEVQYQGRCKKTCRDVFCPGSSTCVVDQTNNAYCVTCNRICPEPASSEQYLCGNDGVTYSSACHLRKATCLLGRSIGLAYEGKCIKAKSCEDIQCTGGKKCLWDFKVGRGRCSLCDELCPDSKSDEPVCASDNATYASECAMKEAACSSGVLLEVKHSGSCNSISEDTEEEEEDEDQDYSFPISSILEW
# [6] = biological target: Fibroblast growth factor 2 (Homo sapiens) (UniProt P09038); assay: FGF2 binders on small-molecule microarrays, primary screen, biochemical, small-molecule microarray, 635/667 nm fluorescence (AID 1133); details: small-molecule microarray binding, FGF2, fluorescence 635/667; higher = more signal
# Chain of Fibroblast growth factor 2 (Homo sapiens) (P09038 whole entry, looked up): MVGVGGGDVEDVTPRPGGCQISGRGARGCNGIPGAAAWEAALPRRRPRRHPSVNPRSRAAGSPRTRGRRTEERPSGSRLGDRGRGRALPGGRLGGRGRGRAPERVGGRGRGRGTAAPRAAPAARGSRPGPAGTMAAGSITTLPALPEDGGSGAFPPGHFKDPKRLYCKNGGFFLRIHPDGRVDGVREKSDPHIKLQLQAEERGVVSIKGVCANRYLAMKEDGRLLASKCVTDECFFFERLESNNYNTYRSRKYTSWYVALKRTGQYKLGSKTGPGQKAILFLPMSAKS
# [7] = mitochondrial membrane potential change in A549 cells, profiling panel, cell-based, JC-1 fluorescence, basal, 24 h, 100 nL (AID 1138); details: higher = more signal;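 also: A549 lung adenocarcinoma cells under basal conditions with no added stimulus; test concentration not given here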
# Lefty1 = Lefty1 binders on small-molecule microarrays, primary screen, biochemical, small-molecule microarray, 635/667 nm fluorescence (AID 1139); details: small-molecule microarray binding, fluorescence 635/667; higher = more signal
# [8] = system: wheat germ agglutinin (Triticum aestivum), Alexa647-labelled; assay: wheat germ agglutinin binders on compound microarrays, profiling panel, artefact control for SMM control-protein annotation, biochemical, small-molecule microarray, 635/667 nm fluorescence (AID 1140); details: WGA-A647 binding, 635 nm fluorescence, higher = more signal;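 also: score merges 667 nm feature emission with signal to noise over triplicate slides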
# [9] = biological target: Luciferin 4-monooxygenase (Photinus pyralis) (UniProt P08659); assay: firefly luciferase enzyme inhibitors, primary screen, biochemical, luminescence, purified enzyme, 2006 set (AID 1141); details: SteadyGlo luminescence, 30 min, higher = more signal, called active from +8 up or from −8 down;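 also: cell-free assay with purified firefly luciferase at 100 ng per well in PBS; test concentration not given here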
# Chain of Luciferin 4-monooxygenase (Photinus pyralis) (P08659 whole entry, looked up): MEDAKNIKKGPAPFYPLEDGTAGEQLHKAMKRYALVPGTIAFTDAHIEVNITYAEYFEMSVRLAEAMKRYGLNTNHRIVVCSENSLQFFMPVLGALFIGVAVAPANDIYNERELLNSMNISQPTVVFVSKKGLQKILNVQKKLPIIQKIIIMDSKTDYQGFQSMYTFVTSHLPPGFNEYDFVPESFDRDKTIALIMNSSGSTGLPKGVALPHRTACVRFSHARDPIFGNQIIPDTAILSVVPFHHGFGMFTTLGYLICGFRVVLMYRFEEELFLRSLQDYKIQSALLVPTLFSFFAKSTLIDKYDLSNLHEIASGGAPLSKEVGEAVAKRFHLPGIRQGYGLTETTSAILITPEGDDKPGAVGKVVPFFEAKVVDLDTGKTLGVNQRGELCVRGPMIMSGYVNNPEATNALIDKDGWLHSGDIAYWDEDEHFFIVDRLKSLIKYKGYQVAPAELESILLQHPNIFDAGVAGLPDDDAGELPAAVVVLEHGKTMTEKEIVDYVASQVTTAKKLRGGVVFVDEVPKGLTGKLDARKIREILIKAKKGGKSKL
# [10] = system: Wnt5a (protein binding on small-molecule microarray); assay: Wnt5a binders on small-molecule microarray, primary screen, biophysical, 635/667 nm fluorescence (AID 1142); details: 635 nm fluorescence, higher = more signal;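 also: fluorescence read at 667 nm with signal to noise per printed feature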
# [11] = cell viability in Huh7 cells, primary screen, cytotoxicity control for HCV replication inhibitor project, CellTiter-Glo luminescence, basal, 48 h (AID 1143); details: Huh7 HCV replicon, higher = more signal, called active from +8 up or from −8 down;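 also: Huh7 hepatoma cells carrying a hepatitis C replication reporter with no stimulus; test concentration not given here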
# [12] = P. aeruginosa biofilm formation inhibitors, primary screen, PAO1 strain, BacTiter-Glo luminescence, LB-PBS (AID 1144); details: 12 h, higher = more signal
# [13] = CREB reporter modulators without forskolin, primary screen, cell-based, PC12, CRE-LacZ reporter, unstimulated (AID 1145); details: no forskolin, luminescence, 4.5 h, higher = more signal, called active from +8 up or from −8 down
# [14] = CREB reporter modulators under forskolin, primary screen, cell-based, PC12, CRE-LacZ reporter, forskolin-stimulated (AID 1146); details: luminescence, 4.5 h, higher = more signal, called active from +8 up or from −8 down;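 also: PC12 cells with 6xCRE LacZ reporter stimulated by forskolin 10 µM; beta-galactosidase reporter signal reflecting CREB driven transcription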
# [15] = biological target: Streptavidin (Streptomyces avidinii) (UniProt P22629); assay: streptavidin binders on small-molecule microarray, primary screen, artefact control for SMM compound annotation, biophysical, 635/667 nm fluorescence (AID 1147); details: streptavidin binding, higher = more signal;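 also: signal reflects streptavidin binding to arrayed compounds as a control protein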
# Chain of Streptavidin (Streptomyces avidinii) (P22629 whole entry, looked up): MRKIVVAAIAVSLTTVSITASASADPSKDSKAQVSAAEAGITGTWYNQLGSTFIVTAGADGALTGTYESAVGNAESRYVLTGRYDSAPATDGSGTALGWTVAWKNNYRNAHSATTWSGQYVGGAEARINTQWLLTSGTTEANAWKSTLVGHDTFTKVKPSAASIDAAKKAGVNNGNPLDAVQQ
# [16] = small-molecule binders of probe aInhba, primary screen, biochemical, small-molecule microarray, 635/667 nm fluorescence (AID 1148); details: higher = more signal;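 also: score merges 667nm spot fluorescence with signal-to-noise for antibody binding to printed compounds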
# Torsin-1A (Homo sapiens) [17] = biological target: Torsin-1A (Homo sapiens) (UniProt O14656); assay: torsin A binders from cell lysate, primary screen, small-molecule microarray, wild-type, 635/667 nm (AID 1149); details: COS7 hTOR1A-WT lysate, 635 nm fluorescence, higher = more signal
# Chain of Torsin-1A (Homo sapiens) (O14656 whole entry, looked up): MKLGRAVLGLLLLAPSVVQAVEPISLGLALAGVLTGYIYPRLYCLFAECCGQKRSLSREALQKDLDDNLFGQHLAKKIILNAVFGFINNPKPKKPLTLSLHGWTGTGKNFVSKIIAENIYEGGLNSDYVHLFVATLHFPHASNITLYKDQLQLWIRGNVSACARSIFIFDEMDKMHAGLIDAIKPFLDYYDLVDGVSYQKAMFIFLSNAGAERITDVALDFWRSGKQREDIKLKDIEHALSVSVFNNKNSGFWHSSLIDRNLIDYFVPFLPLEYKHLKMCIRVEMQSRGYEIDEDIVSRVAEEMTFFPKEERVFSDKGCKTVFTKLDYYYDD
# Torsin-1A (Homo sapiens) [18] = biological target: Torsin-1A (Homo sapiens) (UniProt O14656); assay: small-molecule binders of mutant TOR1A in lysate, primary screen, cell lysate, small-molecule microarray, COS7 lysate, 635/667 nm fluorescence (AID 1150); details: COS7 hTOR1A mutant lysate, 635 nm fluorescence, higher = more signal;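 also: score pools 667 nm emission and signal to noise measuring lysate protein binding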
# [19] = system: Sonic hedgehog protein (Shh); assay: small-molecule binders of Shh protein, primary screen, biochemical, small-molecule microarray, 635/667 nm fluorescence (AID 1151); details: small-molecule microarray binding, 635 nm fluorescence; higher = more signal;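 also: Shh protein binding to compounds spotted on small-molecule microarray slides; score combines spot fluorescence intensity with signal-to-noise across triplicate slides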
Compound,composite z-score [1],composite z-score [2],composite z-score [3],composite z-score [4],composite z-score [5],composite z-score [6],z-score [7],composite z-score (Lefty1),composite z-score [8],z-score [9],composite z-score [10],z-score [11],z-score [12],z-score [13],z-score [14],composite z-score [15],composite z-score [16],composite z-score (Torsin-1A (Homo sapiens) [17]),composite z-score (Torsin-1A (Homo sapiens) [18]),composite z-score [19]
CCC[C@@H]1[C@@H](Sc2ccccc2)[C@@H](C(=O)O)[C@H](c2ccc(C)cc2)N1S(=O)(=O)c1ccc(C)cc1,0.832,1.25,0.725,1.05,0.769,0.0754,-0.61,0.717,0.774,1.46 (inactive),0.664,-1.72 (inactive),-1.96 (inactive),-0.471 (inactive),-0.722 (inactive),1.67,0.0921,0.26,0.165,0.641
CCCCC(O)C1C=CC2C(=O)N(C)C(=O)C2N1Nc1ccccc1 (stereo not given),1.86,0.603,0.383,0.416,0.0471,-0.614,-0.771,-0.291,0.0187,0.16 (inactive),0.0991,0.898 (inactive),-0.556 (inactive),-0.14 (inactive),0.721 (inactive),0.264,0.106,0.29,0.0531,-0.768
[N-]=[N+]=NCc1ccccc1[C@@H]1OC(c2ccc(OCCCO)cc2)=N[C@]1(Cc1ccccc1)C(=O)NCc1ccccc1,0.491,1.18,1.11,0.734,0.846,-0.0705,0.012,-0.0948,1.03,0.294 (inactive),0.609,-2.86 (inactive),-0.338 (inactive),-0.585 (inactive),0.0071 (inactive),1.24,-0.0267,0.823,1.1,-0.471
COc1cccc(C[C@H]2C[C@@H](CO[Si](C(C)C)(C(C)C)C(C)C)N3C(=O)[C@@]4(C(C)=O)O[C@@]23[C@@H]2C(=O)N(C)C(=O)[C@@H]24)c1,-0.265,0.681,0.0669,0.529,0.897,1.25,0.189,1.4,0.326,0.768 (inactive),0.0121,-2.38 (inactive),0.333 (inactive),0.222 (inactive),-0.065 (inactive),0.0285,0.2,0.241,0.0185,1.3
CC(C)C(=C=CC[C@@H](O)c1ccccc1OCCO)C[C@@H](O)c1cc(Cl)cc(Cl)c1O,1.46,1.23,-0.14,0.88,1.38,0.964,-1.35,1.58,0.54,-1 (inactive),0.532,-3.43 (inactive),0.519 (inactive),3.25 (inactive),0.266 (inactive),1.05,0.0622,1.44,0.86,2.11
CCCCNC(=O)c1ccc(C#C[Si](C)(C)C)c(OC(C)=O)c1,0.312,0.689,0.193,0.0903,0.389,0.326,-1.35,0.479,-0.0014,0.229 (inactive),-0.0504,-0.155 (inactive),0.305 (inactive),-0.773 (inactive),0.0361 (inactive),0.184,-0.12,0.18,1.1,0.985
CC(C)=CCN(C(=O)C#Cc1ccccc1)[C@H](CO)c1ccccc1,0.326,0.419,-0.0317,0.237,0.653,0.766,-0.842,0.743,0.146,0.265 (inactive),-0.0314,-8.76 (active),1.15 (inactive),14.3 (active),-4.52 (inactive),-0.131,-0.15,0.423,-0.0045,0.708
COc1ccc([Si](C)(C)[C@H]2[C@H](CCn3cc([C@H](O)c4ccccc4)nn3)O[C@@]3(C(=O)N(c4ccccc4)c4ccccc43)[C@@H]2C)cc1,0.448,-0.431,-0.4,-0.651,1.24,0.195,0.903,1.51,0.428,0.687 (inactive),0.04,-4.47 (inactive),0.674 (inactive),0.236 (inactive),0.115 (inactive),-0.265,-0.0087,0.96,-0.242,1.97
CCN(CC)c1ccc(N2CC=CC34O[C@@H]5C=CCOC(=O)[C@@H]5[C@H]3C(=O)N(CCO)[C@@H]4C2=O)cc1 (stereo not given in full),-0.305,-0.508,-0.856,-0.602,-0.721,-1.44,1.41,-1.35,-1.38,-1.47 (inactive),-0.403,-0.271 (inactive),1.72 (inactive),-0.0656 (inactive),-0.599 (inactive),-1.77,0.476,-0.0491,-0.669,-0.198
COC(=O)[C@@]1(CCC(=O)OC(C)(C)C)N=C(c2ccc(OCCCO)cc2)O[C@H]1c1ccccc1CN=[N+]=[N-],0.656,0.0163,-0.0599,0.0201,0.663,0.442,0.895,-0.756,0.249,-0.488 (inactive),0.113,-2.35 (inactive),-0.0281 (inactive),1.94 (inactive),-1.55 (inactive),-0.139,0.241,-0.193,0.261,0.339
